# G9a block: G9a (human) methyltransferase inhibition | Q96KQ7 | G9a H3K9 monomethylation, AlphaScreen, 2 h | Potency, µM (doses to about 102 µM), actives largely listed as inhibitors | hit rate 8.8% among 350,000 | AID 504332; note: nearly all actives have a fitted effect of over 75% in size
#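 Signal arises when biotinylated H3K9 peptide, once monomethylated, bridges streptavidin donor and antibody-captured acceptor beads. Enzyme at 20 nM was preincubated 15 min with test compounds; peptide 500 nM and SAM 20 uM then reacted for 2 h.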
# Six1-Eya2 inh: inhibitors of human Six1/Eya2 interaction | Q15475+O00167 | AlphaScreen GST-Six1/His-Eya2 binding, biochemical; active compounds read low | activity change, % (test concentration not listed) | hit rate 0.56% among 360,000 | AID 651725; in the data active = activity change below about -65%; inconclusive = mostly about -30% to -63%
# Target sequence (O00167 whole entry, looked up): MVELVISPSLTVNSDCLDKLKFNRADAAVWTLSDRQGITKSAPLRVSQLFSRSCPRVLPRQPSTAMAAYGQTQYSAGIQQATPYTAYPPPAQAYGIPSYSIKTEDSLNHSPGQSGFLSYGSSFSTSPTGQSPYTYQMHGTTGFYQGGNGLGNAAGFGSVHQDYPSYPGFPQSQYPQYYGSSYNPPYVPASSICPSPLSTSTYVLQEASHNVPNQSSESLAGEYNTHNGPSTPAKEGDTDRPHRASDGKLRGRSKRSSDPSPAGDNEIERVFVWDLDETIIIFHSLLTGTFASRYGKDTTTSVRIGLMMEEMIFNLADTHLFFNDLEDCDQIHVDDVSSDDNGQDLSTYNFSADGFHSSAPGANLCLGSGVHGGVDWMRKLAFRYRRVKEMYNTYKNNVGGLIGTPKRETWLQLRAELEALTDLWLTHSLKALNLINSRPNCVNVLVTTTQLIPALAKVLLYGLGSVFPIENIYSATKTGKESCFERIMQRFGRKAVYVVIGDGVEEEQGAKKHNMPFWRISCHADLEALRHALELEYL
# Target sequence (Q15475 whole entry, looked up): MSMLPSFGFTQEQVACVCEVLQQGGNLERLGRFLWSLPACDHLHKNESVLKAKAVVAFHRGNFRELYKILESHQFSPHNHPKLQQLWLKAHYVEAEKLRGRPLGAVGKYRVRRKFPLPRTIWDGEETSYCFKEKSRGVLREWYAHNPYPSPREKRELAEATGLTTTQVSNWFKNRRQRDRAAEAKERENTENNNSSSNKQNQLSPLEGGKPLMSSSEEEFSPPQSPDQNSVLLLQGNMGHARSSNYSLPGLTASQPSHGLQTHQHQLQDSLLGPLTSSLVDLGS
#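 AlphaScreen luminescence read after one hour at 37 °C in darkness. Pin-transferred compounds met GST-Six1 and His-Eya2 protein (5X stock 250 nM/500 nM) plus glutathione donor and Ni-chelate acceptor beads (5X, 50 ug/mL).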
# JMJD2A Tudor inh: inhibitors of human JMJD2A Tudor domain | O75164 | AlphaScreen JMJD2A-Tudor / H3K4me3 peptide binding | Potency, µM (series often up to 114 µM), usual class: inhibitors | hit rate 4.4% among 390,000 | AID 504339; note: nearly all actives have a fitted effect of over 50% in size
# BAZ2B block: inhibitors of human BAZ2B bromodomain. hit rate 4.4% among 360,000. AlphaScreen BAZ2B-H3K14Ac peptide displacement. Potency, µM (highest dose often 114 µM), usual class: inhibitors. AID 504333. Q9UIF8; note: nearly all actives have a fitted effect of over 60% in size
#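 In this displacement format the biotinylated H3(5-23) peptide acetylated at Lys14 serves as ligand at 50 nM, with BAZ2B at 50 nM in PBS pH 7.4 containing 0.01% Tween-20. Donor and acceptor beads are 10 ug/mL final.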
# CtBP-E1A blk: inhibitors of CtBP/E1A interaction | AlphaScreen GST-E1A/His-CtBP binding, 1536-well; active compounds read low | activity change, % (test concentration not listed) | hit rate 0.49% among 340,000 | AID 651724; in the data active = activity change below about -65%; inconclusive = mostly about -30% to -63%
#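 In 5 uL wells, 23 nL compound meets equimolar GST-E1A and His-CtBP (5X stock 125 nM each) for 2 h, 37 °C. Beads (5X, 50 ug/mL) then 1 h, 37 °C, dark.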
# HP1b chromo inh: blocks HP1-beta chromodomain binding to methylated histone tails; P83916; hit rate 0.56% among 390,000; AlphaScreen HP1-beta / biotin-H3K9me3 peptide binding; Potency, µM (doses to about 114 µM), usual class: inhibitors; note: nearly all actives have a fitted effect of over 70% in size
#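 HP1-beta protein (50 nM final) preincubated 30 min at room temperature with biotinylated H3(1-18)K9me3 peptide (50 nM) in PBS pH 7.4, 0.01% Tween-20, then compound added for 30 min. AlphaScreen streptavidin donor/nickel chelate acceptor beads (10 ug/mL final), 30 min dark, luminescence read.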
# A number is an active result; - = inactive; ? = inconclusive; . = no result shown; [ ] = dose if it differs, or a comment. This is a sample that favours compounds with a hit; in the whole collection about 10% have one here. Unless noted, calls come from the whole dose curve; as a rule, active = well fitted inhibition curve with a large enough effect; inconclusive = small, poorly fitted or top-dose-only effect; inactive = no such curve, though single readings can be large or run the other way.
SMILES,G9a block,Six1-Eya2 inh,JMJD2A Tudor inh,BAZ2B block,CtBP-E1A blk,HP1b chromo inh
COc1ccccc1CN1CCC2(CC1)CCN(C(=O)c1ccco1)CC2,-[12.7 µM],.,.,.,.,.
C/C(=N\NC(=S)NC1CCCCC1)c1ccc(O)cc1,35µM,?,?,?,-,?
COC(=O)c1scc(C#N)c1N/N=C(\C#N)S(=O)(=O)c1ccc(Cl)cc1,45µM,-,?,-,-,-
O=C(CSc1ncc2c(n1)-c1ccccc1N(Cc1ccc(Cl)cc1)S2(=O)=O)c1ccc(Cl)cc1,-,.,-,-,.,-
COc1cc(C2C(C(=O)c3cccs3)=C(O)C(=O)N2CCN2CCOCC2)cc(OC)c1OC (centres undefined),?,-,-,-,-,-
COc1cccc(NC(=O)C2CCCN2S(=O)(=O)c2ccc3nc(-c4ccccc4)[nH]c3c2)c1 (centres undefined),-,.,-,-,.,-
O=C(NCc1ccccn1)C1CCCN(S(=O)(=O)c2ccccc2)C1 (centres undefined),35µM,-,-,-,-,-
Cc1ccc(S(=O)(=O)NC(C)C(=O)Nc2cccc([N+](=O)[O-])c2)cc1 (centres undefined),?,-,-,-,-,-
NC(=O)OC[C@@H]1[C@H](NC(=O)/C(=N/OCC(=O)O)c2csc(N)n2)C(=O)N1S(=O)(=O)O,-[12.7 µM],.,.,.,.,.
CCOc1ccccc1CNC(=O)CCCn1c(=O)c2cccn2c2ccc(F)cc21,-,.,-,-,.,-
O=C(Cc1ccc(S(=O)(=O)N2CCOCC2)s1)Nc1ccccc1N1CCOCC1,45µM,-,-,.,-,-
COc1ccc(N2CCN(c3ncnc4c3cnn4C)CC2)cc1,14.1µM,.,-,-,.,-
COc1cc(NC(=S)NC(C)(C)C)c(OC)cc1Cl,?,-,?,-,-,-
CCc1ccc(NC2=NCC(c3ccccc3)S2)cc1 (centres undefined),-,-,-,-,-,-
O=C(N/N=C/c1cn(-c2cccs2)nc1-c1ccccc1)c1ccccc1Br,-,-,-,-,-,-
Cc1oc2ncn(CC(C)C)c(=O)c2c1C(=O)N1CCN(c2ccc(F)cc2)CC1,-,.,-,-,.,-
COc1ccc(C2=Nn3c(nnc3-c3ccccn3)SC2)cc1,-,-67.1,39.8µM,25.1µM,?,-
CCSc1nnc(-c2cccc(S(=O)(=O)N(C)C)c2)n1-c1cc(OC)ccc1OC,?,-,-,-,-,-
N#Cc1nc(Nc2cc(F)cc(F)c2)c2ncn(CCCN3CCCC3)c2n1,.,.,-,.,.,.
Cc1cccc(/N=C/c2c(C)[nH]n(-c3ccccc3)c2=O)n1,?,-,-[11.4 µM],?,-,-
CC(=O)Nc1ccc2nc(-c3cccn3C)[nH]c2c1,-[0.501 µM],-,-,-,-,-
COc1ccc(NC(=O)c2c(NC(=O)CNCC(C)C)sc3c2CCC3)c(OC)c1,.,-,-,-,-,-
CNC(=O)NC(=O)C(NC1CCCc2ccccc21)c1ccccc1 (centres undefined),?,-,-,-,-,-
Nc1ccc(-c2nc3ccccc3o2)cc1,-[2.33 µM],-,40µM,-,-,-
CN1CCN(C(=O)c2ccc3c(c2)N(Cc2ccc(Cl)cc2)C(=O)c2ccccc2S3=O)CC1 (centres undefined),79µM,-,-,-,-,-
SMILES,G9a block,Six1-Eya2 inh,JMJD2A Tudor inh,BAZ2B block,CtBP-E1A blk,HP1b chromo inh
O=S(=O)(Nc1ccc(-c2ccccc2)cc1)c1ccccc1,.,-,-,.,-,-
Cc1c(NC(=O)CSc2nc3ccc(Cl)cc3[nH]2)c(=O)n(-c2ccccc2)n1C,11µM,-,-,?,-,-
COc1ccc(CNC(=O)c2ccc(NC(=O)N3CCSc4ncccc43)cc2)cc1OC,?,.,-,-,.,-
CN(C1CCS(=O)(=O)C1)S(=O)C12CC3CC(CC(C3)C1)C2 (centres undefined),11µM,-,-,-,-,-
CCNC(=O)COC(=O)C1CCC(=O)N(c2ccc(OC)cc2)C1c1ccc(OC)cc1 (centres undefined),-,-,-,-,-,-
Cc1ccc(OCC(=O)Nc2cccc(OCc3cc(=O)n4ccccc4n3)c2)cc1C,-,.,-,-,.,-
Cc1nn(C(C)C(=O)NNC(=S)Nc2ccc(F)cc2)c(C)c1[N+](=O)[O-] (centres undefined),45µM,-,-,-,-,-
Cc1c(NC(=O)C2CC=CCC2C(=O)O)c(=O)n(-c2ccccc2)n1C (centres undefined),-[12.7 µM],-,-,79.4µM,-,-
CNC(=S)NNC(=O)COc1cccc(C)c1C,7.9µM,-,40µM,-,-,-
COc1ccc(N2CCN(CCC(O)c3ccc4ccccc4c3)CC2)cc1 (centres undefined),40µM,?,50µM,-,.,?
CCCCNc1c(-c2cccc(-c3cc(C(C)=O)cs3)c2)nc2cc(C)ccn12,-[2.33 µM],-,?,28.2µM,?,-
CC(=O)Oc1ccc(/C=C2/SC(=S)N(Cc3ccccc3)C2=O)cc1,?,-,?,3.5µM,-,?
C/C(=N\NS(=O)(=O)c1ccccc1)c1cc(Cl)cc(Cl)c1O,45µM,-,-,?,-,-
O=C(NC(=O)c1ccc(Cl)cc1)Nc1cc(N2CCCCC2)ncn1,.,-,79µM,.,-,-
Cn1cccc1-c1nc2ccc(NC(=O)c3cccs3)cc2[nH]1,?,?,56µM,35µM,?,50µM
Cc1ccc(-c2cn(-c3ccccc3)c(=S)[nH]2)cc1C,44.7µM,-,?,31.6µM,-,?
Cc1ccc(NC(=O)CCN2C(=O)c3ccccc3Sc3ncccc32)c(Cl)c1,-,.,-,-,.,-
O=C(/C=C/c1ccc(O)c(O)c1)NC(=O)c1ccccc1O,-[12.7 µM],-,63µM,50µM,-,?
Cc1ccc2ccc(C(Nc3ccccc3)c3ccc(C(C)C)cc3)c(O)c2n1 (centres undefined),.,-,.,.,-,.
Cc1nc2ccc(NC(=O)CSc3nnc(C)s3)cc2[nH]1,40µM,-,-,-,-,-
COc1ccc(C(=O)Oc2c(Sc3ccccc3)c(C)nn2-c2ccccc2)cc1OC,?,.,-,-,.,-
COc1ccc(CN2C(=O)/C(=C/c3ccncc3)SC2=S)cc1,28µM,-,50µM,8.9µM,-,?
Cc1cccc(C(=O)Nc2cc3c(cc2N2CCOCC2)n(C)c(=O)n3C)c1,-,.,-,-,.,-
Cc1ccccc1OCCC(=O)OCC(=O)Nc1ccc(N2CCOCC2)cc1,-[12.7 µM],-,-,-,-,-
CCOC(=O)c1cnc2ccc(C(=O)OC)cc2c1Nc1ccc(N2CCOCC2)cc1,13µM,.,50µM,18µM,.,?

# Bioassay records deposited in PubChem BioAssay by National Center for Advancing Translational Sciences (NCATS).
